# In PubChem BioAssay AID651946 (Broad Institute, 2012):
# Measured potencies and affinities stand elsewhere. Unmarked numbers belong to inactive results. Active and inactive are the calls of the source.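 The calls were made as follows: active = toxic compound whose fitted half-effect dose of signal loss is at most twice its top tested dose; inconclusive = flat fit losing 30 to 70% signal, or poor fit; inactive = the rest.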
# Assay: HeLa cell viability loss – plate reader, dry powder, cytotoxicity control, dose response (AID 651946)
# Settings: ATP luminescence (CellTiter-Glo), 48 h; series mostly up to 26 µM; activity change, negative = cytotoxicity: at the top concentration
Compound,"activity change, negative = cytotoxicity",outcome
Clc1ccccc1CSc1nnc(-c2ccccc2)o1,7%,
N#Cc1ccccc1CSc1nnc(-c2ccccc2)o1,2.07%,
CS(=O)(=O)c1ccc(-c2nnc(SCc3ccccc3)o2)cc1,-16.9%,
FC(F)(F)c1cccc(CSc2nnc(-c3ccccc3)o2)c1,1.42%,
Brc1cccc(-c2nnc(SCc3ccccn3)o2)c1,-15.3%,
c1ccc(CSc2nnc(-c3cccnc3)o2)cc1,8.35%,
c1ccc(CSc2nnc(-c3cnco3)o2)cc1,6.24%,
FC(F)(F)c1cccc(-c2nnc(SCc3ccccc3)o2)c1,6.67%,
COc1ccc(-c2nnc(SCc3ccccc3)o2)cc1,-3.91%,
c1ccc(-n2cc(CSc3nnc(C4CCCC4)o3)nn2)cc1,0.271%,
Fc1ccc(CSc2nnc(-c3ccccc3)o2)cc1,,inactive
c1ccc(CNc2nnc(-c3ccccc3)o2)cc1,11.4%,
c1ccc(CSc2nnc(-c3cccnc3)o2)nc1,16.6%,
Fc1ccc(-c2nnc(SCc3ccccc3)o2)cc1,12.4%,
Cc1ccc(CSc2nnc(-c3ccccc3)o2)cc1,9.57%,
Fc1cccc(-c2nnc(SCc3ccccc3)o2)c1,4.36%,
CN(C)CCSc1nnc(-c2ccccc2)o1,1.24%,
COc1ccc(CSc2nnc(-c3ccc(Cl)cc3)o2)nc1,-4.32%,
FC1(F)CCN(CCSc2nnc(-c3ccccc3)o2)CC1,0.895%,

Compound,"activity change, negative = cytotoxicity",outcome
c1ccc(-c2nnc(SCC3CC3)o2)cc1,1.63%,
Fc1ccc(Cn2cc(CSc3nnc(-c4ccc(F)cc4)o3)nn2)cc1,-3.32%,
FC(F)(F)CNCCSc1nnc(-c2ccccc2)o1,-5.52%,
c1ccc(CCc2nnc(SCc3ccccc3)o2)cc1,5.85%,
Fc1ccccc1-c1nnc(SCc2ccccc2)o1,2.75%,
FC(F)(F)c1ccc(CSc2nnc(-c3ccccc3)o2)cc1,4.35%,
CS(=O)(=O)c1ccccc1CSc1nnc(-c2ccccc2)o1,-6.14%,
CC(C)c1nnc(SCc2ccccc2)o1,8.34%,
c1ccc(-c2nnc(SCCN3CCCC3)o2)cc1,-0.13%,
c1ccc(CSc2nnc(-c3ccc(-c4ccccc4)cc3)o2)cc1,-7.34%,
COc1ccccc1-c1nnc(SCc2ccccc2)o1,-6.55%,
CS(=O)(=O)c1ccccc1-c1nnc(SCc2ccccc2)o1,-4.85%,
c1ccc(CCc2nnc(-c3ccccc3)o2)cc1,13% [at 12 µM],
CCSc1nnc(-c2ccccc2)o1,-0.855%,
N#Cc1ccc(CSc2nnc(-c3ccccc3)o2)cc1,-5.77%,
c1ccc(-c2nnc(SCc3ccncc3)o2)cc1,4.81%,
O=S(=O)(Cc1ccccc1)c1nnc(-c2ccccc2)o1,-6.44%,
c1ccc(Cn2cc(CSc3nnc(C4CCCC4)o3)nn2)cc1,-10.8%,
